# Data taken from PubChem BioAssay (NCATS).
# Results filed as inconclusive are left out. Unmarked numbers belong to inactive results. The source made the active and inactive calls. Calls follow the shape of the dose curve; as a rule, active = well fitted curve in the direction sought with a large enough effect; inconclusive = small, poorly fitted or top-dose-only effect, or another doubt; inactive = no such curve, though single readings can be large; an effect the other way counts as inactive or inconclusive.
# Columns and labels:
# [1] = Quantitative High-Throughput drug screen in 47 multiple myeloma cell lines against the NCATS MIPE library collection: NCIH929_DSMZ cell viability assay (AID 1918978); also: nearly all actives have a fitted effect of over 35% in size
# Outline: (§1)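 ATP-based luminescence (CellTiter-Glo, 5 min RT incubation) quantified surviving cells following two days' treatment with MIPE 4.0 agents at 37 °C, 5% CO2.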
# [2] = Quantitative High-Throughput drug screen in 47 multiple myeloma cell lines against the NCATS MIPE library collection: OCIMY1_PLB cell viability assay (AID 1918979); also: nearly all actives have a fitted effect of over 35% in size;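 as to viability: 100% = DMSO-only wells and 0% = cell-free media-only wells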
# Outline: as §1
# [3] = Quantitative High-Throughput drug screen in 47 multiple myeloma cell lines against the NCATS MIPE library collection: MM1S_ATCC cell viability assay (AID 1918980); also: nearly all actives have a fitted effect of over 45% in size
# Outline: as §1
# [4] = Quantitative High-Throughput drug screen in 47 multiple myeloma cell lines against the NCATS MIPE library collection: KMS28PE_JCRB cell viability assay (AID 1918983); also: nearly all actives have a fitted effect of over 35% in size
# Outline: as §1
# [5] = Quantitative High-Throughput drug screen in 47 multiple myeloma cell lines against the NCATS MIPE library collection: OCIMY7_PLB cell viability assay (AID 1918987); conditions: OCI-MY7 myeloma viability, CellTiter-Glo ATP, 48 h; viability (% of DMSO): at 45.8 µM (top of the series); also: nearly all actives have a fitted effect of over 65% in size
# Outline: as §1
# [6] = Quantitative High-Throughput drug screen in 47 multiple myeloma cell lines against the NCATS MIPE library collection: OCIMY5_PLB cell viability assay (AID 1918988); also: nearly all actives have a fitted effect of over 65% in size
# Outline: as §1
# [7] = Quantitative High-Throughput drug screen in 47 multiple myeloma cell lines against the NCATS MIPE library collection: OPM1_PLB cell viability assay (AID 1918989); also: nearly all actives have a fitted effect of over 40% in size
# Outline: as §1
# [8] = Quantitative High-Throughput drug screen in 47 multiple myeloma cell lines against the NCATS MIPE library collection: XG6_PLB cell viability assay (AID 1919865); also: nearly all actives have a fitted effect of over 40% in size
# Outline: as §1
# [9] = Quantitative High-Throughput drug screen in 47 multiple myeloma cell lines against the NCATS MIPE library collection: VP6_DJ cell viability assay (AID 1919867); also: nearly all actives have a fitted effect of over 40% in size
# Outline: as §1
# [10] = Quantitative High-Throughput drug screen in 47 multiple myeloma cell lines against the NCATS MIPE library collection: PE2_PLB cell viability assay (AID 1919869); also: nearly all actives have a fitted effect of over 35% in size
# Outline: as §1
# [11] = Quantitative High-Throughput drug screen in 47 multiple myeloma cell lines against the NCATS MIPE library collection: L363_DSMZ cell viability assay (AID 1918984); also: nearly all actives have a fitted effect of over 40% in size
# Outline: as §1
# [12] = Quantitative High-Throughput drug screen in 47 multiple myeloma cell lines against the NCATS MIPE library collection: KMS34_JCRB cell viability assay (AID 1918985); also: nearly all actives have a fitted effect of over 40% in size
# Outline: as §1
# [13] = Quantitative High-Throughput drug screen in 47 multiple myeloma cell lines against the NCATS MIPE library collection: SKMM1_PLB cell viability assay (AID 1919863); conditions: SKMM1 myeloma viability, CellTiter-Glo ATP, 48 h; viability: active compounds read low; also: nearly all actives have a fitted effect of over 35% in size
# Outline: as §1
# [14] = Quantitative High-Throughput drug screen in 47 multiple myeloma cell lines against the NCATS MIPE library collection: U266_ATCC cell viability assay (AID 1919864); also: nearly all actives have a fitted effect of over 35% in size;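 as to viability (% of DMSO control): 0% = media-only wells without cells and 100% = DMSO-only wells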
# Outline: as §1
# [15] = Quantitative High-Throughput drug screen in 47 multiple myeloma cell lines against the NCATS MIPE library collection: XG1_PLB cell viability assay (AID 1919866); also: nearly all actives have a fitted effect of over 35% in size
# Outline: as §1
# [16] = Quantitative High-Throughput drug screen in 47 multiple myeloma cell lines against the NCATS MIPE library collection: UTMC2_PLB cell viability assay (AID 1919868); conditions: CellTiter-Glo ATP luminescence, 48 h; viability (% of DMSO control): at 45.8 µM (top of the series); also: nearly all actives have a fitted effect of over 55% in size;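 as to viability (% of DMSO control): 100% = DMSO-only wells and 0% = media-only wells without cells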
# Outline: as §1
# [17] = Quantitative High-Throughput drug screen in 47 multiple myeloma cell lines against the NCATS MIPE library collection: PCM6_Riken cell viability assay (AID 1919870); also: nearly all actives have a fitted effect of over 30% in size
# Outline: as §1
# [18] = Quantitative High-Throughput drug screen in 47 multiple myeloma cell lines against the NCATS MIPE library collection: MM1R_ATCC cell viability assay (AID 1918981); also: nearly all actives have a fitted effect of over 35% in size
# Outline: as §1
# [19] = Quantitative High-Throughput drug screen in 47 multiple myeloma cell lines against the NCATS MIPE library collection: LP1_DSMZ cell viability assay (AID 1918982); also: nearly all actives have a fitted effect of over 35% in size
# Outline: as §1
# Potency is read from the fitted curve at half-maximal effect.
Structure (SMILES),Potency [1],Potency [2],Potency [3],Potency [4],Potency [5],Potency [6],Potency [7],Potency [8],Potency [9],Potency [10],Potency [11],Potency [12],viability [13],Potency [14],Potency [15],Potency [16],Potency [17],Potency [18],Potency [19],Potency [13]
CC(C)(C)Cn1c(N)nc2ccc(-c3[nH]c(C(C)(C)C)nc3-c3ccc(F)cc3)nc21,26.4 µM (active),16.6 µM (active),16.6 µM (active),23.5 µM (active),18.7 µM (active),16.6 µM (active),20.9 µM (active),14.8 µM (active),16.6 µM (active),20.9 µM (active),–,–,–,–,–,–,–,–,–,–
COc1ccc(-c2cc(=O)c3c(O)cc(O)cc3o2)cc1O,2.64 µM (active),inactive,6.62 µM (active),inactive,3.72 µM (active),2.64 µM (active),7.43 µM (active),2.35 µM (active),4.18 µM (active),6.62 µM (active),5.9 µM (active),20.9 µM (active),119%,8.33 µM (active),2.09 µM (active),8.33 µM (active),3.32 µM (active),–,–,–
NS(=O)(=O)c1cccc2c1C(=O)c1cccc(O)c1C2=O,0.264 µM (active),1.18 µM (active),–,–,0.118 µM (active),0.526 µM (active),0.235 µM (active),0.372 µM (active),0.662 µM (active),0.187 µM (active),0.166 µM (active),0.418 µM (active),–,6.62 µM (active),–,0.372 µM (active),0.469 µM (active),0.526 µM (active),0.743 µM (active),0.372 µM (active)
O=C(Nc1cc(Cl)cc2c1[nH]c1cnccc12)c1cccnc1,1.87 µM (active),inactive,11.8 µM (active),16.6 µM (active),14.8 µM (active),16.6 µM (active),inactive,2.64 µM (active),–,–,–,–,–,20.9 µM (active),–,–,–,–,inactive,–
O=C1c2ccccc2-[n+]2ccc3c([nH]c4ccccc43)c21,3.32 µM (active),3.72 µM (active),–,2.35 µM (active),0.264 µM (active),1.05 µM (active),0.935 µM (active),1.48 µM (active),–,1.87 µM (active),3.72 µM (active),0.833 µM (active),–,2.35 µM (active),–,1.32 µM (active),0.59 µM (active),–,2.35 µM (active),–
C[C@]12CC[C@@H]3c4ccc(O)cc4CC[C@H]3[C@H]1C[C@@H](O)[C@H]2O,inactive,inactive,–,–,–,3.32 µM (active),inactive,5.9 µM (active),–,–,–,inactive,–,18.7 µM (active),–,inactive,–,–,inactive,–
N#Cc1ccc(NC(=O)Nc2ccccc2Br)c2n[nH]nc12,18.7 µM (active),inactive,26.4 µM (active),–,–,–,–,5.26 µM (active),–,–,13.2 µM (active),inactive,115%,–,–,–,–,–,inactive,–
Nc1ncnc2c1ncn2[C@@H]1O[C@H](CO)C[C@@H]1O,inactive,inactive,–,–,inactive,–,inactive,inactive,–,inactive,inactive,–,–,26.4 µM (active),inactive,–,inactive,inactive,–,18.7 µM (active)
O=c1c(-c2ccc(O)cc2)coc2cc(O[C@@H]3O[C@H](CO)[C@H](O)[C@H](O)[C@H]3O)ccc12,inactive,inactive,inactive,inactive,–,–,inactive,inactive,–,inactive,inactive,inactive,171%,–,inactive,–,inactive,–,–,–
NC(CO)(CO)CCc1ccc(Sc2cccc(OCc3ccccc3)c2)cc1Cl,20.9 µM (active),26.4 µM (active),3.32 µM (active),–,11.8 µM (active),20.9 µM (active),6.62 µM (active),20.9 µM (active),–,13.2 µM (active),10.5 µM (active),–,–,–,16.6 µM (active),16.6 µM (active),14.8 µM (active),–,20.9 µM (active),–
CO[C@H]1C=CO[C@@]2(C)Oc3c(C)c(O)c4c(O)c(c5c(c4c3C2=O)NC2(CCN(CC(C)C)CC2)N=5)=NC(=O)C(C)=CC=C[C@H](C)[C@H](O)[C@@H](C)[C@@H](O)[C@@H](C)[C@H](OC(C)=O)[C@H]1C,inactive,inactive,–,–,4.18 µM (active),23.5 µM (active),inactive,–,16.6 µM (active),inactive,–,–,99.2%,inactive,–,inactive,–,10.5 µM (active),–,–
O=c1c(-c2ccc(O)cc2)coc2cc(OC3O[C@H](CO)[C@H](O)[C@H](O)[C@H]3O)cc(O)c12 (stereo partly drawn),2.09 µM (active),inactive,–,–,1.48 µM (active),1.48 µM (active),–,1.32 µM (active),–,9.35 µM (active),–,–,–,8.33 µM (active),1.18 µM (active),5.9 µM (active),2.64 µM (active),16.6 µM (active),–,–
N#C[C@H]1C[C@H]2C[C@@H]2N1C(=O)[C@@H](N)C12CC3CC(CC(O)(C3)C1)C2,inactive,inactive,4.18 µM (active),inactive,–,–,–,–,–,0.0026 µM (active),inactive,inactive,–,inactive,inactive,–,–,–,inactive,–
